IL1B secr inh – inflammasome signaling inhibition, IL-1 beta readout. THP-1 LPS/ATP IL-1B secretion, AlphaLISA, 16 h; hits give low values. activity change, % at 57.5 µM. 360,000 tested, 4.7% active. AID 743279; in the data active = activity change below about -50%; inconclusive = mostly about -30% to -49%
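THP-1 cells pretreated 1 hr with compounds (up to 57.5 uM final), then stimulated with LPS (250 ng/mL final) plus ATP (1.25 mM final); secreted IL-1B measured by AlphaLISA after 16 hr, decreased signal indicating inhibition.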
DT40 TDP1 CPT – growth inhibition of DT40 Tdp1-/-;hTDP1 cells with camptothecin (screen for TDP1 inhibitors). chicken DT40 Tdp1-/-;hTDP1 cells + 20 nM CPT, ATP luminescence, 48 h. Potency, µM (top dose mostly 46.2 µM), for inactives: at the highest dose activity change, negative = growth inhibition, usual class: inhibitors. 420,000 tested, 12% active; note: potency is the fitted concentration of half-maximal effect; nearly all actives have a fitted effect of over 55% in size
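Chicken DT40 Tdp1-/- cells stably complemented with human TDP1 were seeded at 400 cells/well in medium containing 20 nM camptothecin, exposed to pin-transferred compounds, and grown at 37 °C for at least 48 hr. Viability was read as ATP luminescence.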
HT1080 IDH1KD tx – toxicity to HT-1080 IDH1 knockdown cells (counter line); HT-1080 IDH1 knockdown viability, ATP luminescence, 48 h; Potency, µM (titrated, usually from 46.1 µM), for inactives: top-dose activity, negative = toxicity, actives largely listed as cytotoxic; 360,000 tested, 2% active; AID 686971;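 note: potency is the fitted concentration of half-maximal effect; 0% = DMSO wells and -100% = cell-free medium wells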
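In this qHTS, HT-1080 cells depleted of IDH1 are exposed for 48 h at 37 °C to compound titrations. Toxicity is scored from CellTiter-Glo luminescence, with DMSO as full viability and medium alone as none.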
HT1080-NT tox – kills 2HG-producing HT-1080-NT fibrosarcoma cells; Potency, µM (highest dose often 46.1 µM), for inactives: at the highest dose activity, negative = less viability, actives largely listed as cytotoxic; AID 686970; HT-1080-NT fibrosarcoma viability, CellTiter-Glo ATP luminescence, 48 h; 360,000 tested, 1.6% active;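 note: NT is the 2HG producing partner of a matched IDH1 knockdown line; potency is the fitted concentration of half-maximal effect; 0% = DMSO-treated cells and -100% = media-only wells without cells; nearly all actives have a fitted effect of over 55% in size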
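HT-1080-NT; 750 cells/well; 5% FBS RPMI; 48 h compound, 37 degrees C; CellTiter-Glo luminescence; curve fitting and curve-class assignment.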
DT40 TDP1 no CPT – qHTS for Inhibitors of human tyrosyl-DNA phosphodiesterase 1 (TDP1): qHTS in cells in absence of CPT; DT40 Tdp1-/- hTDP1 cells, no CPT, ATP luminescence, 48 h; Potency, µM (series often up to 46.2 µM), inactives show at the highest dose activity change, negative = growth inhibition, hits mostly inhibitors; 420,000 tested, 15% active; note: potency is the fitted concentration of half-maximal effect; nearly all actives have a fitted effect of over 55% in size
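Stably hTDP1-transfected Tdp1-null chicken DT40 cells were treated with library compounds minus camptothecin and grown for at least 48 hr at 37 °C, after which cellular ATP was quantified by luminescence.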
* marks the source's active call; other numbers are inactive results; ? = inconclusive; nt = no result shown; ! = repeats disagree; [ ] = remark or other dose. A selection: hits, their analogues and other compounds. The true share with any hit is near 19%. Unless noted, calls come from the whole dose curve; as a rule, active = well fitted curve in the direction sought with a large enough effect; inconclusive = small, poorly fitted or top-dose-only effect, or another doubt; inactive = no such curve, though single readings can be large; an effect the other way counts as inactive or inconclusive. Unless noted, % is set by controls: 0 for no effect and ±100 for the full control effect.

SMILES	IL1B secr inh	DT40 TDP1 CPT	HT1080 IDH1KD tx	HT1080-NT tox	DT40 TDP1 no CPT
CCC(=O)Nc1ccc(Cl)c(NC(=S)NC(=O)COc2ccc(Cl)cc2)c1	19	-21%	-27%	-22%	-31%
O=C(COC(=O)C12CC3CC(CC(Br)(C3)C1)C2)Nc1c(F)cccc1F	11	-22%	8%	11%	5%
CS(=O)(=O)N1CCN(c2ccccc2NC(=O)c2ccco2)CC1	-25	-1%	?	-2%	-6%
CCn1c(SCC(=O)Nc2sccc2C(N)=O)nnc1C1CC1	0	1%	-4%	1%	0%
CN(C)c1ccc(C=NC2CCc3ccccc32)cc1 (configuration not stated)	nt	-1%	nt	nt	-20%
Cc1ncc(C[n+]2csc(CCOP(=O)(O)O)c2C)c(N)n1	nt	-10%	nt	nt	-11%
COc1ccc(NCC(=O)Nc2cccc(S(=O)(=O)N3CCCC3)c2)cc1Cl	-12	?	-18%	-14%	13µM*
Cc1cc(C(=O)Cn2nc(C(=O)O)c3ccccc3c2=O)c(C)n1-c1ccc(F)cc1	-4	29µM*	-11%	-5%	?
COc1ccc(NC(=O)c2cc(C3CCCCN3S(=O)(=O)c3ccc(F)cc3F)on2)c(C)c1 (configuration not stated)	-19	?	-20%	-2%	15µM*
CC(C)(C)CC(C)(C)c1ccc(O)c(Cc2ccc(Cl)cc2Cl)c1	-72*	?	18µM*	3.7µM*	?
COc1ccc(C(C)=O)cc1CN1C(=O)C(Cc2ccccc2)ON=C1c1ncccc1C (configuration not stated)	-25	21µM*	15%	1%	?
COc1ccc(NC(=O)c2ccc3c(c2)CCN3S(=O)(=O)c2ccc(C)cc2)cc1Cl	nt	-24%	nt	nt	-13%
Cc1[nH]n(C(N)=S)c(=O)c1N=Nc1ccc(Br)cc1	9	23µM*	-9%	-6%	16µM*
Cc1cc(C)cc(NC(=O)c2cc(S(=O)(=O)NCc3ccco3)ccc2F)c1	?	?	?	?	11µM*
Cn1c(=O)c2cc(NC(=O)NCCc3ccccc3)ccc2n1Cc1ccc(F)cc1	11	?	-22%	-12%	?
O=C(O)c1ccc(N2C(=O)/C(=C\c3ccccc3)N=C2c2ccccc2)cc1	-73*	11%	29%	26%	-27%
Cc1ccc(N(C)C(=O)N2CCN(S(=O)(=O)c3ccc(C)c(C)c3)CC2)cc1	-8	?	-2%	-2%	?
O=C(c1ccc2nccnc2c1)N1CCN(c2cccc(C(F)(F)F)c2)CC1	-12	?	3%	4%	-27%
COc1cc(/C=N/Nc2snc(SC)c2C#N)ccc1O	17	4µM*	3.2µM*	?	3.2µM*
Cc1ccc(N2C(=O)CSC2c2cccnc2)c(Cl)c1 (configuration not stated)	26	18µM*	?	?	21µM*
O=C(Nc1nc2ccccc2s1)c1cc(-c2ccco2)nc2ccccc12	-9	18µM*	?	?	18µM*
CC(C)[C@H](NS(=O)(=O)c1ccc(Cl)cc1)C(=O)OCC(=O)c1c(N)n(C)c(=O)n(C)c1=O	15	?	-1%	0%	21µM*
Cc1ccc2oc3c(c(=O)c2c1)C(c1ccc(O)cc1)N(c1nc(C)c(C)s1)C3=O (configuration not stated)	nt	-5%	nt	nt	-8%
Cc1cccc(CNC(=O)c2ccccc2NC(=O)C2=CSCCO2)c1	?	-14%	-1%	-6%	2%
COc1cc(C2Nc3c(F)cccc3C3C=CCC32)cc(Br)c1OC (configuration not stated)	5	1%	3%	28%	?
SMILES	IL1B secr inh	DT40 TDP1 CPT	HT1080 IDH1KD tx	HT1080-NT tox	DT40 TDP1 no CPT
Cc1ccccc1Cn1c(=O)n(CCCCC(=O)NCc2ccccc2Cl)c(=O)c2ccccc21	nt	-11%	nt	nt	?
CCOC(=O)C1CCCN(C(=O)CCCn2nnnc2CN2CCC(C)CC2)C1 (configuration not stated)	-4	-12%	3%	-1%	11%
CC1=C(C(=O)OCCBr)C(c2cccc3ccccc23)NC(=O)N1 (configuration not stated)	18	?	14%	4%	?
CC1(C)CC(=O)C2=C(C1)OC1=C(C(=O)CC(C)(C)C1)C2c1cccc([N+](=O)[O-])c1	-14	?	1%	1%	16µM*
COC(=O)c1cc2sccc2n1CC(=O)Nc1ccc(OC)c(OC)c1	nt	-17%	nt	nt	-16%
C=CCOc1nc2c(c(=O)n(Cc3ccc(Cl)cc3)c(=O)n2C)n1C	-11	?	6%	14%	12µM*
O=C(NC(=S)N1CCOCC1)c1cc2ccccc2o1	9	6.5µM*	9%	-9%	12µM*
COc1cc2sc3ccc(C#Cc4ccc(N)cc4)cc3c(=O)c2cc1OC	0	-23%	?	-29%	?
CCCCC(=O)NCCc1c(Cc2ccccc2)[nH]c2ccccc12	nt	?	nt	nt	18µM*
Cc1c(CCNC(=O)c2ccc(Br)o2)sc2nc(-c3ccc(Cl)cc3)nn12	nt	18µM*	nt	nt	23µM*
COc1ccccc1-c1csc(C(O)c2cccc(Cl)c2)n1 (configuration not stated)	-4	21µM*	-5%	4%	?
CC1(C(=O)OCC(=O)Nc2nnc(-c3ccccc3)o2)CC1(Cl)Cl (configuration not stated)	47	?	-13%	-12%	?
CSc1ccccc1NC(=O)c1c(C)noc1C	18	-4%	3%	4%	-24%
NC(=O)c1nnn(-c2nonc2N)c1-c1ccc([N+](=O)[O-])cc1	1	-4%	-5%	5%	?
CCCCCCCC/C=C\CCCCCCCC(=O)NCCc1ccc(O)c(O)c1	?	1µM*	23µM*	4.6µM*	2.9µM*
Cc1ccc2nc(N(CCCN(C)C)C(=O)c3ccc(S(=O)(=O)N4CCOCC4)cc3)sc2c1	-13	-26%	-13%	-15%	-11%
COc1cccc(/C=C/c2ccncc2)c1OC	-9	?	10%	8%	23µM*

Screens: PubChem, National Center for Advancing Translational Sciences (NCATS)
